Reference: the supplement of paper PMC9897528

These molecules were tested on Scedosporium aurantiacum CBS 136046 (assay: growth inhibition relative to DMSO control (OD600); higher = more antifungal activity, active = 80 or more; extreme values may be limits of the assay). Conditions: 5 µM; 72 h; 37 °C.
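Note: conidia screened in RPMI 1640 medium under 5% CO2, growth read by spectrophotometer, medium with 0.5% DMSO serving as the untreated reference.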

Growth inhibition, inactive:
O=c1cc(Nc2ccc3ccccc3c2)[nH]c(=O)[nH]1 0.738%
O=C(CSc1nnc(Br)n1-c1ccc(C2CC2)c2ccccc12)Nc1ccc(C(=O)O)cc1Cl 18.4%
CC(C)c1ccc(COc2cccc(-c3cc([S+](C)[O-])c(C#N)c(=O)[nH]3)c2)cc1 (stereo not drawn) 0%
C=CCc1cc(Cc2cnc(N)nc2N)cc(OC)c1O 0%
CCc1cc(CCCOc2c(C)cc(-c3noc(C(F)(F)F)n3)cc2C)on1 7.39%
CN(C)CCCNC(=O)c1ccc(-c2cc(O)c3ncccc3c2)cc1 11.4%
CC[C@@]1(O)C(=O)OCc2c1cc1n(c2=O)Cc2cc3c(CN(C)C)c(O)ccc3nc2-1 21.5%
CO/N=C(\C(=O)N[C@@H]1C(=O)N2C(C(=O)OCOC(=O)C(C)(C)C)=C(/C=C\c3scnc3C)CS[C@H]12)c1csc(N)n1 0%
O=C(Nc1ccccc1C(=O)O)c1cccc(Oc2ccccc2)c1 0.169%
CC(C)(C)c1ccc(C(=O)NC(=O)N2CCCc3ccccc32)cc1 0.0285%
CC(=O)Nc1cc(NS(=O)(=O)c2ccc(Cl)cc2)cc2c(Cl)[nH]nc12 21.6%
C[C@H](NC(=O)C(=O)Nc1ccccc1C(C)(C)C)C(=O)N[C@@H](CC(=O)O)C(=O)COc1c(F)c(F)cc(F)c1F 11.6%
NCC(=O)Nc1ccc(-n2nc(C(F)(F)F)cc2-c2ccc3c(ccc4ccccc43)c2)cc1 25.5%
Fc1ccc2c(/C=C/c3nnn[nH]3)c[nH]c2c1 4.45%
Nc1cnn(C2OC(CO)C(O)C2O)c(=O)n1 (stereo not drawn) 8.41%
NC(=O)c1cnc2ccc(S(=O)(=O)c3ccccc3)cc2c1Nc1ccc(O)cc1 32.1%
N#Cc1c(F)c(Cl)c(NCc2ccccc2)c(C#N)c1F 38.1%
C[Si]1(C)CCN(Cc2cc(-c3ccc(Cl)cc3)n(-c3ccc(Cl)cc3)n2)CC1 10%
CC(C)(C)c1ccc(C(Cn2cccc(C(F)(F)F)c2=O)NC2Cc3ccccc3C2)cc1 (stereo not drawn) 28.9%
CCc1ccccc1OCCN1CCCCCC1 26.2%
Nc1nc(=O)[nH]cc1F 0.0511%
O=c1cc(OCc2ccccc2)ccn1Cc1ccccc1 9.92%
O=C1C=C(c2ccccc2)S(=O)(=O)c2ccccc21 12.3%
c1cnc(NCc2ccc(CNc3ncccn3)cc2)nc1 10.1%
CC(=O)N1c2ccccc2NC2=C(C(=O)CC(C)(C)C2)C1c1ccc(OCc2ccccc2)cc1 (stereo not drawn) 15.4%
CC(C)(C)NC(=O)N[C@H](C(=O)N1C[C@H]2[C@@H]([C@H]1C(=O)NC(CC1CCC1)C(=O)C(N)=O)C2(C)C)C(C)(C)C (stereo partly drawn) 10.8%
O=C(c1cc(O)nc2ccccc12)N1CCN(c2ccccc2)CC1 5.66%
CCCC(=O)OCCc1ccccc1 0%
Fc1ccc2c(/C=C/c3cccnc3)c[nH]c2c1 5.3%
CCc1cc(O)c(Oc2ccc(C(N)=O)cc2F)cc1F 29.4%
CC(C)(C)NC(=O)[C@@H]1C[C@@H]2CCCC[C@@H]2CN1C[C@@H](O)[C@H](Cc1ccccc1)NC(=O)[C@H](CC(N)=O)NC(=O)c1ccc2ccccc2n1 15%
Fc1ccc(-c2nc(-c3c[nH]c4ccc(Br)cc34)[nH]c2-c2ccc(F)cc2)cc1 28.1%
Oc1cccc(C(Nc2nccs2)c2ccc3cccnc3c2O)c1 (stereo not drawn) 5.56%
COc1ccc(SCC(=O)N2c3ccccc3Sc3ccccc32)cc1 19.3%
CCCCc1ccc(-c2cc(C(=O)O)cc(-c3ccc(Cl)cc3)n2)cc1 37.3%
O=c1cc(NCCCN[C@@H]2CCOc3c(Br)cc(Br)cc32)[nH]c2ccsc12 17.3%
CCn1cc(C(=O)O)c(=O)c2cc(F)c(N3CCNC(C)C3)c(F)c21 (stereo not drawn) 4.34%
CN1CCN(Cc2ccc(-c3cnc4[nH]cc(-c5ccc6[nH]ccc6c5)c4c3)cc2)CC1 54.5%
